KKLEB tox: cytotoxicity in KKLEB CF airway cells, primary screen, cytotoxicity control for CF NF-kB inhibitor project, cell-based, uHTS, fluorescence assay plates; KKLEB CF airway cells viability, ATPlite luminescence, overnight; stronger effect = lower value; cells stimulated with P. aeruginosa culture filtrate; activity change (cytotoxicity), % at 5 µM; 0.36% of 360,000 active;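 active = corrected activity change at or below -50% at 5 µM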
Peg3 prom inh-1: Peg3 promoter-driven luciferase inhibitors, primary screen, cell-based, HeLa, luciferase luminescence | HeLa PEG-Prom luciferase reporter, overnight | inhibition, % at 20 µM | 1.7% of 360,000 active;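 active = inhibition of at least 50% at 20 µM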
HIF-2a inh: HIF-2a reporter inhibitors, primary screen, luminescence, 786-0 RCC cells | 0.72% of 360,000 active | inhibition, % at 18.8 µM | 786-0 RCC cells HIF-2a reporter, luciferase luminescence, overnight;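 active = inhibition of the luminescence signal of 40% or more relative to plate controls, in a single-dose primary screen at 18.75 µM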
MITF TRPM1 inh: inhibitors of MITF-dependent TRPM1 promoter reporter, primary screen, cell-based, SK-MEL-5, single point, luciferase. SK-MEL-5 TRPM1 promoter luciferase, 24 h. inhibition, % at 12.5 µM. 0.83% of 330,000 active;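 active = mean inhibition across replicates of 60% or more, whatever share of single replicates reaches that level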
CF NFkB block: inhibitors of PAF-induced NF-kB signaling, primary screen, cell-based, GFP fluorescence, uHTS; inhibition, % at 5 µM; 0.86% of 360,000 active; KKLEB NF-kB-GFP reporter, GFP fluorescence overnight;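 active = at least 50% inhibition at 5 µM, scaled per plate between neutral and stimulator controls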;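 note: PAF is a Pseudomonas aeruginosa culture filtrate used as stimulus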
Shn3 inh set2: reduction of Shn3 3'UTR firefly luciferase signal, primary screen, Schnurri-3 inhibitor project, cell-based, Clone20 osteoblasts, set 2 | AID 588674, 2011 | inhibition, % at 12.5 µM | 0.52% of 360,000 active | Clone20 osteoblast Shn3 3'UTR firefly luciferase, 24 h;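 active = mean inhibition of at least 75% with every replicate also reaching 75%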
Peg3 prom inh-2: Peg3 promoter reporter inhibitors, retest, confirmation, cell-based, HeLa, luciferase reporter, single concentration | AID 602417, 2012 | 84% of 1,300 active | inhibition, % at 20 µM | HeLa PEG-Prom luciferase reporter, luminescence, overnight | shares compounds with Peg3 prom inh-1;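 active = at 20 µM dose, 40% or more inhibition averaged across four replicates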
CF NFkB inh conf: inhibitors of PAF-induced NF-kB signaling, retest, confirmation, cell-based, GFP fluorescence, single concentration | shares compounds with CF NFkB block | KKLEB CF airway cells, overnight | inhibition, % at 5 µM | 64% of 1,300 active; in the data active = inhibition above about 40%;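 note: stimulus PAF is a Pseudomonas aeruginosa filtrate and not platelet activating factor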
Mdm2 MdmX conf: retested Mdm2-MdmX interaction blockers, confirmation, cell-based, luminescence, single concentration, set 2; 99% of 740 active; inhibition, % at 8 µM; SaOS-2 split-luciferase Mdm2/MdmX complementation; shares compounds with HIF-2a inh; AID 504601, 2011;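 active = mean inhibition of the luminescence signal across two replicates at or above 26 percent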
Target sequence (O15151 whole entry, looked up): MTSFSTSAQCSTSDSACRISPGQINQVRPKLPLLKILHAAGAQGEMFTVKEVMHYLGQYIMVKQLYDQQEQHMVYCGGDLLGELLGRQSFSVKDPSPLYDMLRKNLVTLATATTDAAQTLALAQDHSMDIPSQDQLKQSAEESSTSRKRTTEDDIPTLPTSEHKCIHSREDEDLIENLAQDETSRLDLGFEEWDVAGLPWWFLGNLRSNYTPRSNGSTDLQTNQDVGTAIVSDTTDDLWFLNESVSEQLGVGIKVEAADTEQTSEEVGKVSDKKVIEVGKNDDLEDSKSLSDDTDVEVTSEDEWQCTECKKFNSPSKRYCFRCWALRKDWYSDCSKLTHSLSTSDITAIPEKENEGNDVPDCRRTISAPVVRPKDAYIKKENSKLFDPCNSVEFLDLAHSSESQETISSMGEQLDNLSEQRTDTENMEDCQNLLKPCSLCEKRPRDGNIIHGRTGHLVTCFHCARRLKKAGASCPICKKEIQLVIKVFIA
Target sequence (Q00987 whole entry, looked up): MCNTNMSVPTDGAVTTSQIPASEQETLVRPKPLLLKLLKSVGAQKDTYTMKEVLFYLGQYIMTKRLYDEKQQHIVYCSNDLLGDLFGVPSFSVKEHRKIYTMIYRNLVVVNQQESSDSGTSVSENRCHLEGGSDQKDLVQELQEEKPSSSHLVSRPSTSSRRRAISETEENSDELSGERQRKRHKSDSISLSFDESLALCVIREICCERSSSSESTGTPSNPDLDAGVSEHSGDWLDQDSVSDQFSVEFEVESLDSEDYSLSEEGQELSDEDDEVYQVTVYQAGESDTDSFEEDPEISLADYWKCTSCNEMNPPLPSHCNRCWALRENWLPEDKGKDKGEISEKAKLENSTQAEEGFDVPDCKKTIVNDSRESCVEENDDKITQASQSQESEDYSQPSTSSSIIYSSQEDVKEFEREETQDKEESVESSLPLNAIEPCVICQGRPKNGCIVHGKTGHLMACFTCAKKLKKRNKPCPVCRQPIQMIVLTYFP
HIF-2a conf: HIF-2a reporter inhibitor retest, confirmation, luminescence, 786-0 RCC cells | AID 651580, 2012 | shares compounds with HIF-2a inh | inhibition, % at 18.8 µM | HIF-2a luciferase reporter luminescence, overnight | 56% of 1,800 active;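 active = mean inhibition across four replicates of at least 40 percent at the single tested concentration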
HIF-1a counter: HIF-1a luciferase reporter signal reduction – MiaPaCa-2 cells, single concentration, counter-screen for HIF-2a inhibitor project, confirmation; shares compounds with HIF-2a inh; MiaPaCa-2 HIF-1a luciferase reporter, desferoxamine, overnight; inhibition, % at 18.8 µM; 72% of 1,800 active; AID 651589, 2012;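 active = mean inhibition of the reporter signal across four replicates at the single tested dose of 50% or more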
A number is an active result; i = inactive; nt = not tested or not shown. An excerpt weighted towards active compounds, which were near 2.8% of everything screened.

SMILES	KKLEB tox	Peg3 prom inh-1	HIF-2a inh	MITF TRPM1 inh	CF NFkB block	Shn3 inh set2	Peg3 prom inh-2	others
CC(=O)[C@H]1CCC2C3CC[C@H]4C[C@@H](O)CC[C@]4(C)C3CC[C@@]21C (stereo partly drawn)	i	i	i	i	i	i	nt
Cc1ccccc1CN1Cc2cnnn2-c2ccccc2C1C#N (stereo not drawn)	i	95.3	91.7	98.0	i	i	98.0	HIF-2a conf=96.7;HIF-1a counter=106.5
S=C(NCCc1ccccc1)N1Cc2cc(Br)ccc2-n2nncc2C1	i	i	i	nt	i	i	nt
C=CCn1c(C)c(C=C2C(=O)NC(=O)NC2=O)c2ccccc21	i	i	i	i	i	i	nt
CC1=CC(O)C(O)C2(C)C1CC1OC(=O)CC3C(C)C(O)C(=O)C2C13CO (stereo not drawn)	i	91	46	i	i	i	i	HIF-2a conf=i;HIF-1a counter=i
COC(=O)C1=C(c2ccc(F)cc2OCc2ccccc2)C[C@@H]2CC[C@H]1N2C(=O)N1CCCC1	i	i	i	i	i	i	nt
COc1ccc(/C=C/C(=O)c2c(O)n(CCC3=CCCCC3)c(=O)[nH]c2=O)cc1OC	i	i	i	i	i	i	nt
CC(=O)OC1CC2(O)C3CCC4CC(O)CCC4(C)C3CCC2(C)C1C1=CC(=O)OC1 (stereo not drawn)	i	97	69	71	90	i	99
C[C@](N)(CCP(=O)(O)O)C(=O)O	i	i	i	i	i	i	nt
O=C1NC2C(=CC(O)C(O)C2O)c2cc3c(c(O)c21)OCO3 (stereo not drawn)	-64	100	85	88	89	96	98	HIF-2a conf=84;HIF-1a counter=106
Cc1ccc(-n2c(=S)[nH]c3ccccc3c2=O)cc1C	i	i	i	nt	i	i	nt
CC1=CC2OC3CC4OC(=O)C=CC=CC(C(C)O)OCC(O)C(C)CC(=O)OCC2(CC1O)C4(C)C31CO1 (stereo not drawn)	-51.8	96.5	75.8	89.8	85.5	93.5	97.7	HIF-2a conf=73.3;HIF-1a counter=105.2
O=C1NC2C(O)C(O)C(O)C(O)C2c2cc3c(c(O)c21)OCO3 (stereo not drawn)	i	99	66	72	86	87	nt	HIF-2a conf=70;HIF-1a counter=105
COc1ccc(C(c2nnnn2-c2c(C)cccc2C)N2CCC3(CC2)C(=O)NCN3c2ccccc2)cc1 (stereo not drawn)	i	i	i	nt	i	i	nt
CC(=O)OC1(C)CC(C)C(=O)C(C(O)CC2CC(=O)NC(=O)C2)C1 (stereo not drawn)	i	105.4	77.3	84.0	80.6	95.0	97.8	CF NFkB inh conf=114.1
COc1ccc(-n2nnnc2C(c2cccc(OC)c2OC)N2CCC(n3c(=O)[nH]c4ccccc43)CC2)cc1 (stereo not drawn)	i	55	i	nt	84	i	nt	CF NFkB inh conf=41
O=c1[nH]c2ccccc2n1C1CCN(C(c2cccc3ccccc23)c2nnnn2Cc2ccccc2)CC1 (stereo not drawn)	i	81	i	nt	86	i	nt	CF NFkB inh conf=105
